Measurements taken from the supplement of paper PMC3334620.
In all, about 33,000 sequences were measured (“E-score (-0.5 to 0.5)”: median about -0.032, highest 2% from about 0.36 on). The full list was thinned out, with the highest values kept by preference.

Molecular target: T1, Sko1 (UniProt Q02100)
T1 sequence: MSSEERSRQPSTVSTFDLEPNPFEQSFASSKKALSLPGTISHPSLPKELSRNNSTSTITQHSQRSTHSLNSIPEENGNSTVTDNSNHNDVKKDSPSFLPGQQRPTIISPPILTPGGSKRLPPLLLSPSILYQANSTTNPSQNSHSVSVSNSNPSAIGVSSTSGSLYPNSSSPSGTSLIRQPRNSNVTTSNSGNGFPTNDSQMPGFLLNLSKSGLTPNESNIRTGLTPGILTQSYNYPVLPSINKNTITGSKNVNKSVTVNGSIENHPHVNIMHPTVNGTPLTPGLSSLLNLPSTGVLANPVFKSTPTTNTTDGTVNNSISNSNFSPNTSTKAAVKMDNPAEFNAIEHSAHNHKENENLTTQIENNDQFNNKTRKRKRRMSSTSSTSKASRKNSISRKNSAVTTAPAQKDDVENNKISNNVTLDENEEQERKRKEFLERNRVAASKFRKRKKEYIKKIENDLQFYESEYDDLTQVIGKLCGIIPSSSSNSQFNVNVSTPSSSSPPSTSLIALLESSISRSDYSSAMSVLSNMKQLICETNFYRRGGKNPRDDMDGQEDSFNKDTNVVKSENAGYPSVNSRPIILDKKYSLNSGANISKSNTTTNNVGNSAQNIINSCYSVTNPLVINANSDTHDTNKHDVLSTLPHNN
Test: PBM E-score (8-mer binding enrichment) (E-score (-0.5 to 0.5)); higher = stronger / more preferred TF binding
Details: protein concentration: 200 nM; construct: GST-full length
Summary of the method: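 Full-length yeast transcription factors or their DNA-binding domains, GST-tagged and expressed with PURExpress, were applied at about 100-200 nM to universal all-10-mer Agilent arrays. These arrays had been made double-stranded by primer extension on fresh or once-stripped slides. Detection used fluorescent anti-GST, normalisation used masliner, and E-scores for ungapped eight-base words pooled with reverse complements came from the Universal PBM Analysis Suite.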

Row | Sequence | PBM E-score
1 | CGTATTAA | 0.362
2 | GCCATCCC | -0.319
3 | CATACGCC | 0.182
4 | AAGCGGAA | -0.0292
5 | ACACACGT | 0.433
6 | GTGACAAA | 0.167
7 | CATTTGTC | 0.0524
8 | CGTTATGA | 0.267
9 | ACTAAGTA | 0.0919
10 | CGTCGAAA | 0.247
11 | GAACGACC | -0.306
12 | ATGATGTC | 0.446
13 | TCACGTGA | 0.336
14 | CTTGGGTC | -0.348
15 | AACGGAGT | -0.09
16 | CCGCAATC | -0.102
17 | GACGCAAA | 0.347
18 | TCCCAAAA | -0.048
19 | ATAATATA | 0.268
20 | GTCATTGA | 0.416
21 | CGACGAAG | 0.00357
22 | CCGACGGA | -0.237

Row | Sequence | PBM E-score
23 | GGGCGCTA | -0.0254
24 | GCGTGCGA | -0.0187
25 | ACGCAATG | 0.399
26 | CGGTGACG | 0.449
27 | ACATACGG | 0.0483
28 | AGTGTGGG | -0.197
29 | AAAGAACT | -0.0725
30 | AAATGACC | 0.0951
31 | CGTATATC | 0.319
32 | ATTTACGC | 0.281
33 | ATCAGTCA | 0.119
34 | GGGATAGA | -0.0751
35 | TACGTCCA | 0.404
36 | ACGTAAAA | 0.463
37 | CGTACGGC | 0.251
38 | CCGTAATA | 0.288
39 | ACGCGGCT | 0.124
40 | CGACCTTC | -0.189
41 | CATCATAG | 0.361
42 | ACGTACTG | 0.412
43 | CCTCATAG | 0.1
44 | GCGTCAGA | 0.364

Row | Sequence | PBM E-score
45 | GTCTTTAA | 0.178
46 | AATACGCG | 0.287
47 | ACCCGAGC | -0.224
48 | TAAAGAGA | 0.0871
49 | CGAATGAC | 0.351
50 | CACGATGG | -0.0649
51 | CGTCATCC | 0.475
52 | CTACGTCC | 0.298
53 | GTCATGAA | 0.221
54 | CCGGTCAA | -0.12
55 | CGTATTAC | 0.387
56 | ACCAACAA | 0.147
57 | ACACGCAT | 0.219
58 | GCTACGTA | 0.456
59 | CATAAGAC | 0.1
60 | ACCTATCT | -0.0547
61 | CCGTACGG | -0.262
62 | CGACGTGA | 0.344
63 | ACTCTTCC | -0.0697
64 | ATCCGTAA | 0.0757
65 | CGTTACGC | 0.362
66 | ACGTCTAT | 0.338

Row | Sequence | PBM E-score
67 | CACGATCG | 0.0307
68 | CATGACGC | 0.465
69 | ACCCCATG | -0.0741
70 | AACGTAAT | 0.48
71 | GTCCGTCA | 0.179
72 | CAACTTAC | 0.0405
73 | AGGTATGC | 0.118
74 | CCGTAGAC | -0.135
75 | CACCAGCA | 0.0552
76 | TTTTAAAA | 0.233
77 | AATCGTCT | 0.0851
78 | AGACGTCA | 0.484
79 | ATGTCGTA | 0.424
80 | AACGCAAT | 0.38
81 | AAATACGT | 0.463
82 | CTGAAAGA | -0.0455
83 | AGATTACC | 0.108
84 | CGTGCTAC | 0.208
85 | GTGAAGGA | -0.0285
86 | GGTCATTA | 0.232
